For 91 compounds, activation results are on record in PubChem BioAssay AID504408 (Broad Institute, 2011).

The whole screen tested about 300,000 compounds, of which about 5,200 (1.7%) were called active.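 The calls were made as follows: active = mean replicate activation of at least 50% with a set share of replicates each reaching 50%; inconclusive = only one of those two conditions met; inactive = mean below 50% and too few replicates reaching it.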 The list comes from a sample in which actives are over-represented; it also holds similar structures and randomly drawn compounds.

This assay in a line: HSF-1 activators, primary screen, NIH3T3-HGL cells, MG132 stress, luminescence, single point (AID 504408).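 Also: 0% = median of the neutral control wells and 100% = twice that signal.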 As to conditions: NIH3T3-HGL HSF-1 luciferase reporter, MG132, 8 h; at 9 µM; hits give high values; 100% = twice DMSO control signal.
Regarding `CN(CC(=O)Nc1ccccc1Cl)C(=O)c1ccccc1SCC(=O)N1CCCC1`, the activation was 15.5% (inactive).
Then `Cc1cc(C)cc(NC(=O)COc2coc(CN3CCN(c4ccccc4)CC3)cc2=O)c1`, with 1.43% (inactive); and `CCN(CC(=O)Nc1c(F)cccc1F)C(=O)C1CCC1`, with -4.88% (inactive).
Then `CCN(CC(=O)Nc1cc(Cl)ccc1C)C(=O)CN1C(=O)NC2(CCCC2)C1=O`, with -8.94% (inactive); and `O=C1CCCCC1Sc1ccc(Cl)cc1[N+](=O)[O-]` (stereo unspecified), with 8.24% (inactive); and `Cc1ccc(OCc2nc3ccccc3n2C)cc1`, with 75.6% (active).
Regarding `CN(C(=O)CSc1nnc(-c2c[nH]c3ccccc23)o1)C1CCS(=O)(=O)C1` (stereo unspecified), the activation is 20.1% (inactive).
Then `CCOC(=O)c1c(NC(=O)CN2C(=O)NC3(CCC(C)CC3)C2=O)sc(C)c1CC` (stereo unspecified), with 2.47% (inactive); and `CC(=O)Nc1ccc(N2C(=O)C3C4CC(=O)C(c5ccccc54)C3C2=O)cc1` (stereo unspecified), with 63.1% (active).
For the compound `CCOC(=O)C1=C(CN2CCc3ccccc32)NC(=O)NC1c1cccc([N+](=O)[O-])c1` (stereo unspecified), the activation was 39.3% (inactive).
For `Cc1nc(-c2ccc(F)cc2)c(CC(=O)Nc2cccc(S(=O)(=O)N3CCOCC3)c2)s1` the value was 4.29% (inactive).
For `Cc1ccc(NC(=O)C(C)OC(=O)Cc2c[nH]c3ccccc23)cc1S(=O)(=O)N1CCOCC1` (stereo unspecified) the value was 13% (inactive).
Then `CSc1nc2ccc(NC(=O)c3c(F)cccc3F)cc2s1`, with 59.4% (active).
`Cc1ccccc1CSCC(=O)NC(=O)NC(C)(C)C`: the activation is 5.08% (inactive).
For `COc1ccc(C(C(=O)NC(C)(C)C)N(C(=O)Cn2nnc3ccccc32)c2ccc(C(C)=O)cc2)cc1O` (stereo unspecified) the value was 1.15% (inactive).
Turning to `COc1ccc(Cl)cc1C=CC=NNC(=O)c1ccncc1`, the activation was 5.04% (inactive).
For `CCCCn1c(N)c(N(CC(C)C)C(=O)c2ccc(-n3c(C)ccc3C)cc2)c(=O)[nH]c1=O` the value was 4.3% (inactive).
For `Cc1ccc(SCCC(=O)Nc2cc(C)on2)cc1` the value was -5.42% (inactive).
Then `CCOC(=O)C1=C(CSc2nccn2C)NC(=O)NC1c1ccc(OC)cc1` (stereo unspecified), with 30.7% (inactive).
Turning to `CCN(CC(=O)Nc1c(F)cccc1F)C(=O)CN1c2cccc3cccc(c23)S1(=O)=O`, the activation was -9.4% (inactive).
For `COc1ccccc1C(=O)NCCC(=O)NN1C(=O)NC2(CCCCC2)C1=O` the value was -5.35% (inactive).
For `CCOc1ccc(C(=O)Nc2cc(Cl)ccc2-n2cncn2)cc1OC` the value was -15.6% (inactive); for `O=C(OCC1OC(Oc2ccc(O)cc2)C(O)C(O)C1O)c1ccccc1` (stereo unspecified), -4.63% (inactive); for `CSc1ncc(Sc2ccccc2)c(C(=O)O)n1`, 21.8% (inactive).
As to `O=C(Nc1nc(-c2ccco2)c(-c2ccco2)s1)c1ccco1`, the activation is 70.1% (active).
For `CC(C)N(Cc1nnc(-c2ccc(Cl)cc2)o1)C(=O)C1=COCCO1` the value was -12.7% (inactive); for `Cc1ccc(NC(=O)c2csc3c2CCCC3)cc1`, 59.9% (active).
For `COc1ccccc1NS(=O)(=O)c1ccc(C(=O)N2CCN(c3ccccc3O)CC2)cc1` the value was 14.5% (inactive).
For the compound `COc1ccc(C(=O)N2CC3(C)CC2CC(C)(C)C3)cc1OC` (stereo unspecified), the activation is -7.35% (inactive).
Then `CCOC(=O)N1CCN(C(c2cccnc2)c2ccc3cccnc3c2O)CC1` (stereo unspecified), with 67.9% (active); and `COCCn1c(SCC(=O)N2CCCCCC2)nc2c(c1=O)SCC2`, with 2.01% (inactive); and `COc1cccc(NC(=O)CSc2nnc(-c3cccnc3)o2)c1`, with 11.6% (inactive).
For the compound `O=C(COC(=O)c1cnccn1)Nc1ccc(Cl)cc1C(F)(F)F`, the activation was -12.3% (inactive).
Then `Oc1ccc(-c2cccc(-c3ccc(O)cc3)c2)cc1`, with 62% (active); and `Cc1nc2ccccc2c(=O)n1Cc1ccc([N+](=O)[O-])cc1`, with 7.48% (inactive).
`Cc1nnc(N/N=C/c2ccccn2)[nH]c1=O`: the activation is -18.5% (inactive).
`Cc1ccc(Cc2nnc(SCC(=O)Nc3ccc(C)cc3C)[nH]c2=O)cc1`: the activation was 0.586% (inactive).
On to `CC(=O)N/C(=C\c1ccccc1)C(=O)OC(C)C(=O)N(C)c1ccccc1` (stereo unspecified), for which the activation was 2.37% (inactive).
For `COc1ccc(C(=O)n2nc(-c3ccc(C)cc3)nc2N)cc1OC` the value was -1.25% (inactive).
For `CNc1nc(Nc2ccc(C)c(Cl)c2)nc(N)c1[N+](=O)[O-]` the value was 76.4% (active); for `COc1cc(OC)cc(C(=O)NNC(=O)CNC(=O)c2ccc(Br)o2)c1`, 12% (inactive); for `COc1cccc(N(CC(=O)Nc2cccc(N(C)S(C)(=O)=O)c2)S(C)(=O)=O)c1`, 12.3% (inactive).
For `CCOC(=O)N1CCN(Cc2nc3cc(NC(C)=O)ccc3n2C)CC1`, the activation is -12.5% (inactive).
Then `Cc1cccc(OC(=O)c2sc3ncn(C)c(=O)c3c2C)c1`, with 17.3% (inactive).
For `CCOc1ccc2nc(Nc3nc4ccc(NC(C)=O)cc4s3)sc2c1` the value was 36.7% (inactive); for `Cc1ccc(C2=NN(C(=O)CSc3nc(N)cc(N)n3)C(c3ccco3)C2)cc1` (stereo unspecified), 22.7% (inactive).
Then `Cc1cc2nc(SCCN3CCOCC3)[nH]c2cc1C`, with 53.2% (active).
Turning to `CC(=O)Nc1ccc(NC(=O)CSC2=NS(=O)(=O)c3ccccc3N2)cc1`, the activation was -10.3% (inactive).
As to `CCOc1ncccc1C(=O)NNC(=O)c1cccc(S(=O)(=O)Nc2ccccc2OC)c1`, the activation is -1.67% (inactive).
Then `Cc1noc(NS(=O)(=O)c2ccc(N/C=C/C(=O)c3ccccc3)cc2)c1C`, with -20.4% (inactive); and `COc1cc(SC)ccc1C(=O)Nc1cc(C)ccn1`, with 55.7% (active); and `COc1ccc(S(=O)(=O)Nc2ccc3oc(C)c(C(C)=O)c3c2)cc1`, with -13% (inactive).
In the case of `N#C/C(=C(\O)CCl)c1nnc2n1CCCCC2`, the activation is -4.83% (inactive).
For `O=C1c2ccccc2NC(c2ccc(-c3cccc(Cl)c3)o2)N1O` (stereo unspecified) the value was 76.4% (active); for `CCc1cccc(C)c1NS(=O)(=O)c1cc(Br)cnc1N`, 0.695% (inactive).
Then `COC(=O)c1ccc(COC(=O)C2CCN(S(=O)(=O)c3c(Cl)cccc3Cl)CC2)o1`, with -1.35% (inactive); and `Cc1onc(C(=O)Nc2ccc3c(c2)OCO3)c1[N+](=O)[O-]`, with 10.2% (inactive); and `CC(=O)c1sc(N/N=C\c2ccc(C)cc2)nc1C`, with 38.3% (inactive).
For `COc1cccc(COC(=O)C2CCN(S(=O)(=O)c3ccc(Cl)cc3)CC2)c1OC` the value was -0.23% (inactive); for `Cc1cc(NC(=O)CSCc2ccccc2C)no1`, 56.3% (active); for `CNC(=O)COC(=O)c1cc(-c2ccc(OC)cc2)nc2ccccc12`, 31.1% (inactive).
As for `O=c1c2ccccc2nc2n1C(CSc1ccc(Cl)cc1)CN2` (stereo unspecified), the activation is -13% (inactive).
Then `CCc1c(C)sc(NC(=O)c2ccc(Br)o2)c1C(=O)OC`, with 64.8% (active); and `CC(OC(=O)CNC(=O)c1ccco1)C(=O)Nc1ccc(Cl)cn1` (stereo unspecified), with 0.765% (inactive).
For `O=C1CN(C(=O)COc2c(Cl)cccc2Cl)c2ccccc2N1` the value was -79.7% (inactive); for `CCC(=O)c1ccc(OCC(=O)OCC(=O)NC2CCCCCC2)cc1`, -11.2% (inactive).
For `Cc1nc(NC(=O)c2ccc3c(c2)OCCO3)ccc1Br` the value was 58.7% (active).
In the case of `O=C1C=C(c2ccc(Cl)cc2)C(=O)N1Nc1ccccc1`, the activation was 82% (active).
Then `O=C(CCC(=O)c1cccs1)Nc1nc2ccccc2s1`, with 10.8% (inactive); and `COc1cc(/C=N\Nc2ccc([N+](=O)[O-])cn2)ccc1OCC(=O)O`, with 0.194% (inactive).
As for `CN(CC(=O)NCc1cccnc1)S(=O)(=O)c1cc(Cl)ccc1Cl`, the activation was 1.99% (inactive).
For `CCCC(=O)N(CCN1CCOCC1)c1nc2ccc(OCC)cc2s1` the value was 5.04% (inactive).
Regarding `OCCN1CCN(C(=S)c2ccc(-c3ccccc3)cc2)CC1`, the activation is -5.27% (inactive).
Turning to `COc1cc(NS(=O)(=O)c2ccc3ccccc3c2)c2ncccc2c1`, the activation is -10.7% (inactive).
Turning to `Cc1ccc(N2CC(C(=O)N3CCC4(CC3)CC(=O)c3ccccc3O4)CC2=O)cc1C` (stereo unspecified), the activation was -2.34% (inactive).
With `Cc1ccc(C(=O)OCC(=O)N2CC(C)CC(C)C2)cc1S(=O)(=O)N1CCCCC1` (stereo unspecified), the activation is 1.62% (inactive).
For `Cc1ccc(CC2S/C(=C(/C#N)C(=O)N3CCOCC3)N(c3ccccc3)C2=O)cc1` (stereo unspecified) the value was 19.9% (inactive).
Then `Cc1ccc(S(=O)(=O)NCCSc2ccccc2)cc1[N+](=O)[O-]`, with -0.244% (inactive); and `COc1ccc(C(=O)CCc2ccccc2O)c(OC)c1`, with 58% (active); and `Cc1ccc(N2CCN(c3ccc([N+](=O)[O-])cn3)CC2)c(C)c1`, with 14% (inactive).
For `COc1ccc(S(=O)(=O)N2CCCC2CNC(=O)C(=O)NC2CC2)cc1` (stereo unspecified), the activation was 5.75% (inactive).
Regarding `Cc1ccc(C(=O)NC2CCCC(C)C2C)cc1S(=O)(=O)N1CCCCC1` (stereo unspecified), the activation is 2.09% (inactive).
With `O=C1CCc2cc(S(=O)(=O)Nc3ccc(C(F)(F)F)cc3)cc3c2N1CC3`, the activation is 15.1% (inactive).
Then `COc1ccc(Cc2nnc(SCC(=O)Nc3ccc(C)c(Cl)c3)[nH]c2=O)cc1`, with -4.89% (inactive); and `O=C(CCN1C(=O)c2ccccc2C1=O)Nc1cccc(F)c1`, with -4.05% (inactive).
For `Cc1ccc2nc(NC(=O)CSc3nc(=O)n(CCCN(C)C)c4c3CCC4)sc2c1` the value was 2.36% (inactive).
For `COCn1c(COc2ccccc2)nc2ccccc21`, the activation is 23.9% (inactive).
For `O=C(Nc1c(Br)cc2c(c1Br)Cc1ccccc1-2)C(F)(F)F` the value was -5.38% (inactive); for `Nc1cccc2c1C(=O)N(Cc1nnc(-c3ccccc3Br)o1)C2=O`, 54.8% (active); for `COc1ccc(/C(C)=N/NC(=O)CCC(=O)Nc2ccc(Cl)cc2Cl)c(OC)c1`, 1.67% (inactive).
For `CCOc1ccccc1OCC(=O)Nc1ccccc1C(=O)NC1CC1` the value was -12.2% (inactive).
